Hits are enriched below; roughly 2.4% of the tested compounds scored in any of these assays.
ANO1 activ: mouse TMEM16A channel activation, primary screen; Q8BHY3; HEK293 TMEM16A/YFP-H148Q/I152L, iodide quench fluorescence; stronger effect = lower value; B-score at 10 µM; hit rate 0.3% among 340,000; AID 623877;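 active = fluorescence-ratio B-score plate-corrected deviation score at least 3 library SD below zero, with starting fluorescence score within 5 deviations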;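 note: channel opened by trigger with iodide after compound preincubation; score built on the fluorescence ratio of max minus min over baseline; more negative score means more quench and so TMEM16A activation or potentiation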
Target sequence (Q8BHY3 whole entry, looked up): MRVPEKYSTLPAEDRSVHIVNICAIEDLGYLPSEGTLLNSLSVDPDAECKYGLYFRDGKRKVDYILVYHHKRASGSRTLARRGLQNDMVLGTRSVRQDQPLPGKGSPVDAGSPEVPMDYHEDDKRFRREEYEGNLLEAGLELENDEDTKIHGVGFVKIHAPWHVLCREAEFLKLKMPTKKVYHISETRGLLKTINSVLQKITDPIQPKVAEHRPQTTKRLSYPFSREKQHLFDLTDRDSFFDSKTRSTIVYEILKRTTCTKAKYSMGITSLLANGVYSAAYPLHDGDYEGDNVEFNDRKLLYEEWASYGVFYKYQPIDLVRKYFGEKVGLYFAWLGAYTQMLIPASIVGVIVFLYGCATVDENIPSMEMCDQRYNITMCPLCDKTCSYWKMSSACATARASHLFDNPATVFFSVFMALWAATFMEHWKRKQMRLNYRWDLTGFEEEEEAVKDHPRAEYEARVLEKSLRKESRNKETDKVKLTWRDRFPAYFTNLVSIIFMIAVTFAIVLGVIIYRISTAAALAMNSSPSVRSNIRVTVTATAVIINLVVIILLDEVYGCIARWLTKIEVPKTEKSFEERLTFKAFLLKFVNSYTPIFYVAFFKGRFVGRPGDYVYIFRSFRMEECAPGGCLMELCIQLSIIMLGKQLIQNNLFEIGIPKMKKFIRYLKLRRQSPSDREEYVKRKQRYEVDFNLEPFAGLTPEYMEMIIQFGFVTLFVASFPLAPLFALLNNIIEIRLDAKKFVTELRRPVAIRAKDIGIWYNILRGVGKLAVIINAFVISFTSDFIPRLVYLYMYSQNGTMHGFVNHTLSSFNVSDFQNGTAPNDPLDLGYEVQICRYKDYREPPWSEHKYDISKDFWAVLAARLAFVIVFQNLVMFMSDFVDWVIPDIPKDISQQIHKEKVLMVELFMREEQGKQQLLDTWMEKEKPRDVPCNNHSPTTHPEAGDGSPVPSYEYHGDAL
TMEM16A inh: blocks the mouse calcium-activated chloride channel TMEM16A; HEK293 TMEM16A/YFP iodide influx fluorescence, ionomycin; normalized B-score (activity score, 25-100; higher = stronger inhibition) at 10 µM; hit rate 1.2% among 310,000;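 active = ratio plate-corrected score three or more library SD toward inhibition, starting fluorescence score within five deviations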;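 note: score derived from kinetic fluorescence span divided by baseline fluorescence per well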
CHT inh: inhibits the human high affinity choline transporter. Q9GZV3. CHT-expressing cells, membrane potential dye, choline response; stronger effect = lower value. B-score at 10 µM. hit rate 0.86% among 310,000;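 active = B-score over 3 SD under the library average, and starting fluorescence ratio not unusually high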;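 note: choline stimulus applied at its EC90 after an EC20 pre-addition; B-score computed on integrated fluorescence ratio after choline addition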
CHT allo act: allosteric activators of human choline transporter CHT. CHT-expressing cells, membrane potential dye, choline EC20; stronger effect = higher value; LV-AA mutant CHT in HEK293 cells. hit rate 0.49% among 310,000. AID 488977. Q9GZV3. B-score at 10 µM;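 active = initial fluorescence not abnormally high and integrated response B-score, plate-corrected, over 3 SD above library mean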
CHT inh conf: human CHT inhibition, confirmatory screen; hit rate 70% among 2,400; CHT activity remaining % of control (stronger effect = lower value), % at 10 µM; CHT-expressing cells, choline membrane potential dye; LV-to-AA substituted CHT, HEK293 cells; shares compounds with CHT inh;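 active = choline transporter activity left, mean of duplicates at 10 µM, below buffer-only control mean minus 3 SD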;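 note: depolarization triggered by choline at its EC90 following an EC20 pre-addition; 0% = hemicholinium-3 full block and 100% = buffer-only control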
HEK293 MPD ctr: CHT inhibitor counter-screen hit in parental HEK293 cells. shares compounds with CHT inh. membrane potential dye, choline response; active = decrease or increase beyond buffer ±3SD. membrane potential ratio readout (active if shifted either direction beyond buffer ±3SD; no single direction) at 10 µM. hit rate 4% among 2,400. AID 493222;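 note: parental cells lack the transporter so any hit is non-specific; ratio is peak minus trough fluorescence over baseline after EC90 choline challenge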
The depositor's hits bear a star; i = inactive; / = no result shown.

SMILES | ANO1 activ | TMEM16A inh | CHT inh | CHT allo act | CHT inh conf | HEK293 MPD ctr
O/N=C/c1ccnc(SCc2ccccc2)n1 | i | i | -5.1* | i | 59%* | i
C=CCNc1ncnc2c1ncn2C1OC(CO)C(O)C1O (stereo not given) | i | i | -6* | i | 41%* | i
O=C(NCCCN1CCOCC1)c1cc(-c2ccccc2)nc2ccccc12 | i | i | i | i | / | /
COc1cccc(NC(=O)c2nc3ncccn3n2)c1 | -5.4* | i | i | i | / | /
Cc1nc2scc(C)n2c(=O)c1S(=O)(=O)N1CCN(c2ccccc2F)CC1 | i | i | i | i | / | /
COCCN(C(=O)c1ccccc1OC1CCN(S(C)(=O)=O)CC1)C(C)C | i | i | i | i | / | /
Cc1nc(NC2=NCN(Cc3cccnc3)CN2)nc2ccccc12 | i | / | / | / | / | /
Cc1cc(C)c(S(=O)(=O)N(C)Cc2cnn(C)c2)c(C)c1 | i | i | i | i | / | /
COc1nnc(-c2ccc(N3CCCCC3)c(NC(=O)C3CCCCC3)c2)c2ccccc12 | i | 100* | i | i | / | /
COc1cc2[nH]c(=O)n(CCCCCC(=O)NC3CCCC3)c(=O)c2cc1OC | i | i | i | i | / | /
O=C(CNC(=O)c1cccs1)OCC(=O)c1ccc([N+](=O)[O-])cc1 | i | i | -5.1* | i | i | i
Cc1csc(NC(=O)CSc2ncnc3c2cnn3-c2ccccc2Cl)n1 | i | 100* | i | i | / | /
Nc1ccc(NC2C[C@@H](C(=O)O)NC2=O)cc1 (stereo not given in full) | i | i | i | i | / | /
Cc1sc2ncnc(N(C)Cc3ccco3)c2c1C | i | i | -5.1* | i | i | i
CC(CN1CCN(C)CC1)OC(=O)c1ccccc1Cl (stereo not given) | i | i | -8.3* | i | 12%* | i
Cn1c(=O)[nH]c(=O)c2c1nc(N1CCNCC1)n2CCOc1ccccc1 | i | i | i | i | / | /
CCN(Cc1ccncc1)C(=O)c1cc(COc2c(C)cccc2C)on1 | i | i | -5.5* | i | 53%* | i
Cc1cccc(C(=O)Nc2cccc(OCC(=O)O)c2)c1 | i | i | -5* | i | 57%* | i
Cc1ccc(F)cc1CNC(=O)c1cc(COc2ccc3ncccc3c2)on1 | i | i | i | i | / | /
COc1ccc(OCCn2c(=N)n(CCO)c3ccccc32)cc1 | i | i | i | i | / | /
CC12CCC(=O)N1C(C(=O)Nc1ccc(F)cc1)CS2 (stereo not given) | i | i | i | i | / | /
CCCCOC(=O)n1c(SCC(=O)N(CC)CC)nc2ccccc21 | i | i | -5.2* | i | i | i
COc1ccc([N+](=O)[O-])c(S(=O)(=O)c2ccccc2)n1 | i | i | -5.3* | i | 44%* | i
Cc1ccc(C(=O)NC2CCCCC2)cc1S(=O)(=O)N1CCCC1 | i | i | -6* | i | 61%* | i
Cc1sc2nc(CN3CCCC3)nc(N3CCN(S(=O)(=O)c4ccccc4)CC3)c2c1C | i | / | / | / | / | /
SMILES | ANO1 activ | TMEM16A inh | CHT inh | CHT allo act | CHT inh conf | HEK293 MPD ctr
O=C(Nc1cc([N+](=O)[O-])ccc1O)c1cccc([N+](=O)[O-])c1 | i | i | -5.4* | i | 10%* | i
CCN(Cc1ccccc1)S(=O)(=O)c1cc(C(=O)NC2CCCCCC2)ccc1OC | i | i | -5.1* | i | 50%* | i
O=C(CSc1nc2c(c(=O)n1-c1ccc(Cl)cc1)SCC2)N1CCCC1 | i | i | -6.8* | i | i | i
CN(C)S(=O)(=O)c1ccc(Cl)c(C(=O)NCCNC(=O)c2cc(S(=O)(=O)N(C)C)ccc2Cl)c1 | i | i | i | i | / | /
CN1CCc2c(sc(N)c2C(=O)O)C1 | i | i | i | i | / | /
Cc1nn(C(=O)c2ccco2)c(C)c1Sc1ccc([N+](=O)[O-])cc1 | i | i | i | i | / | /
Cn1nnnc1SCc1nnc(-c2ccccc2Br)o1 | i | i | i | i | / | /
O=C1NC(=S)S/C1=C\c1coc2ccccc2c1=O | i | i | -8.4* | i | 55%* | i
CCCCn1c(CN2CCN(c3ccccc3)CC2)nc2c1c(=O)n(C)c(=O)n2C | i | i | -9.6* | i | -42%* | i
COc1cc(SC)ccc1C(=O)NC1CCCCC1 | i | i | -6.2* | i | i | i
Cc1ccoc1C(=O)NCc1occc1C(=O)O | i | i | i | i | / | /
CC(C)Cn1c(=O)c2c(nc3n2CCCN3CCc2ccccc2)n(C)c1=O | i | 25* | -5.4* | i | 62%* | i
Cc1ccccc1N/N=C/c1c(C)nc2ccccn12 | i | i | -13* | i | i | i
O=C(NCc1cccc(C(F)(F)F)c1)c1cc(Cl)ccc1Cl | i | i | -5.8* | i | i | i
O=C(Cn1ncc2c3ccccc3n(Cc3ccccc3F)c2c1=O)NCCN1CCOCC1 | i | i | -9.9* | i | 28%* | i
O=C(Nc1cccc(C(F)(F)F)c1)c1csc(-c2ccncc2)n1 | i | i | i | i | / | /
C(=N\Nc1nccc(-c2cccnc2)n1)/c1ccccc1 | i | i | -12* | i | i | i
Cc1cc(C(=O)CSc2nnc(N)s2)c(C)n1Cc1cccs1 | i | i | i | i | / | /
Cn1c(SCCc2ccc([N+](=O)[O-])cc2)nccc1=O | i | i | i | i | / | /
COc1cccc(CNC(=O)Cn2cc3c(n2)CCCC3)c1 | i | i | i | i | / | /
COc1ccc(C2CC(c3ccc(Br)cc3)=NN2C(=O)CN2CCCC2)cc1 (stereo not given) | i | i | -7.1* | i | 56%* | i
Cc1nn(C)c2ncc(C(N)=O)c(Oc3cccnc3)c12 | i | i | i | i | / | /
CCOc1ccc(NCC(=O)N/N=C/C=C/c2ccccc2)cc1 | i | i | i | i | / | /
CC(C)(C)c1ccc(C(=O)CC(Sc2ccc(Cl)cc2)C(=O)O)cc1 (stereo not given) | i | i | -8.4* | i | 6.4%* | i

Screens from PubChem.
